The record followed here is PubChem BioAssay (NCATS).

Calls of active or inactive are those of the source. Calls come from the whole dose curve; as a rule, active = well fitted curve in the direction sought with a large enough effect; inconclusive = small, poorly fitted or top-dose-only effect, or another doubt; inactive = no such curve, though single readings can be large or run the other way.

Sequence of Hexokinase-4 (Homo sapiens) + Glucokinase regulatory protein (Homo sapiens) (P35557 whole entry, looked up): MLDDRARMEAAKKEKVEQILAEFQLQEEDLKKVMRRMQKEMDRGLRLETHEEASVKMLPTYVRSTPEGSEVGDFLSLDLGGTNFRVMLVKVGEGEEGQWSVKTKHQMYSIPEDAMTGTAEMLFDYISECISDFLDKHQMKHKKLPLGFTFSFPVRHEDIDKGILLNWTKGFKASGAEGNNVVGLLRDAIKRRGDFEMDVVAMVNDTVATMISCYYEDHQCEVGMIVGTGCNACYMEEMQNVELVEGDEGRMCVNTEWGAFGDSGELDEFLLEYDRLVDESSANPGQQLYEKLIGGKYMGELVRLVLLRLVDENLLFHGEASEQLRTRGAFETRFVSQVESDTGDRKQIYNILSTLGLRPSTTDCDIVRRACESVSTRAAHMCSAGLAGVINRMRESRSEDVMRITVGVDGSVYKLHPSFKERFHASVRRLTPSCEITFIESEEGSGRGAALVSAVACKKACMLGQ
Sequence of Hexokinase-4 (Homo sapiens) + Glucokinase regulatory protein (Homo sapiens) (Q14397 whole entry, looked up): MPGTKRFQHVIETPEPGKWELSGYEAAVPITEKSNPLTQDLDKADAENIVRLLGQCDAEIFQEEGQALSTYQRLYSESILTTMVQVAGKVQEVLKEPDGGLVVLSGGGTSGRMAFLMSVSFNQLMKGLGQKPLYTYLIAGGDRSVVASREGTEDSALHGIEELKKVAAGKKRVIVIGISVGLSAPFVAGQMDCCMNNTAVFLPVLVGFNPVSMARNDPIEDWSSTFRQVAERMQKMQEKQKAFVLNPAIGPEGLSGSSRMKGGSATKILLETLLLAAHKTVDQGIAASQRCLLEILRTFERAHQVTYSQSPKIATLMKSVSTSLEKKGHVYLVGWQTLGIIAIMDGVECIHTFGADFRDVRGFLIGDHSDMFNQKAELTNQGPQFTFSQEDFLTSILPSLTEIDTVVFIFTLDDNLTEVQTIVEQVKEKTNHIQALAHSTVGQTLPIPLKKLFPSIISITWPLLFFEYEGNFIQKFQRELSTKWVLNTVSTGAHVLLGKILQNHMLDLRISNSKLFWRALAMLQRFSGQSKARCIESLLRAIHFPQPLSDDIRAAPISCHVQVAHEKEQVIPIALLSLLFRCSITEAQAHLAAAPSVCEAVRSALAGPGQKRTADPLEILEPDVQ

The experiment addresses Hexokinase-4 (Homo sapiens) + Glucokinase regulatory protein (Homo sapiens) (UniProt P35557+Q14397). The experiment in a line: qHTS assay for inhibitors of recombinant human GCK-GKRP interaction: ADP-Glo assay (AID 743206). The settings on record: ADP-Glo luminescence, 60 min, 0% = vehicle-only wells with enzyme present; series mostly up to 76.9 µM. The source says: Glucokinase (GCK) is a glucose sensor in hepatocytes and pancreatic beta-cells. Hepatic GCK is regulated by glucokinase regulatory protein (GKRP), which is predominantly localized to the liver. GKRP binds to GCK inhibiting its activity in the fasting state while in the presence of glucose the GKRP is displaced. There is an additional layer of regulation by fructose 1-phosphate and fructose 6-phosphate, which inhibit and enhance the GCK-GKRP interaction, respectively. GCK plays a role in glucose homeostasis and there is an interest in the development of strategies to activate GCK to lower blood glucose levels in type 2 diabetes. To date the majority of effort has focused on direct activation of GCK and the assays developed herein look to activate GCK by inhibiting its binding to GKRP. A compound that inhibits the interaction of GCK with GKRP could be important for the treatment of diabetes and can also be used as a tool compound to further elucidate GCK-GKRP biology. To that end, we have developed a sensitive HTS biochemical assay where in GCK activity is coupled to luciferase to interrogate the GCK-GKRP interaction. This assay was screened against a small compound library to look for modulators of activity.
2 uL of 15 nM GST-GCK and 15 nM FLAG-GKRP proteins with 2 uM S6P (columns 1-2, 4-48; Millipore, Billerica, MA) are dispensed into Greiner, white solid-bottom 1536-well assay plates; columns 3 receive buffer without GCK as a control for maximum inhibition. Compounds (23 nL) are then transferred via Kalypsys pin tool equipped with 1536-pin array (10 nL slotted pins, V&P Scientific, San Diego, CA). The library compounds are in columns 5-48 and columns 1-4 serve as controls with DMSO in columns 1 and 3 and 26 mM 1:1.5 fold serial of gluckokinase activator (GKA-EMD) in column 2 and 26 mM of the glucokinase activator (GKA-EMD) in column 4. Following addition of compound, 1 uL of ATP […] is added, and the plate is incubated for 60 minutes at room temperature. The amount of ADP is then quantified by the ADP-Glo Kit (Promega, Madison, WI). First, 2 uL of the first kit reagent is added, and the reaction is incubated for 45 minutes; then, 4 uL of the second kit reagent are added and the reaction is incubated for 30 minutes at which time the luminescence is read on a Viewlux plate reader (Perkin-Elmer, Waltham, MA). The final concentration of reagents in the reaction are 0.4 mM ATP, 25 mM Hepes pH 7.6, 25 mM KCl, 2 mM MgCl2, 1 mM DTT, 0.025% BSA, 0.01% Tween 20, 5 mM glucose. Data are normalized to DMSO-treated control columns with (maximum signal) and without (minimum signal) enzyme.
Take `NC(N)=NC(=O)c1nc(Cl)c(N)nc1N`: the outcome was inactive. Turning to `Nc1nc2c(ncn2COCCO)c(=O)[nH]1`, the outcome was inactive. Consider `CC(C)NCC(O)COc1ccc(COCCOC(C)C)cc1` (stereo not given), for which the outcome was inactive. Take `CCN(CC)CCCC(C)Nc1ccnc2cc(Cl)ccc12` (stereo not given): the result was inactive. With `CC(C)(Sc1ccc(CCN(CCCCC2CCCCC2)C(=O)NC2CCCCC2)cc1)C(=O)O`, the outcome was inactive. For `Nc1ccc(S(=O)(=O)Nc2ccnn2-c2ccccc2)cc1`, the result was inactive. Regarding `Cc1ccccc1C(OCCN(C)C)c1ccccc1` (stereo not given), the result was inactive.

On to `Cn1cnc([N+](=O)[O-])c1Sc1ncnc2nc[nH]c12`, for which the outcome was inactive. For the compound `CCCCNc1cc(C(=O)O)cc(S(N)(=O)=O)c1Oc1ccccc1`, the outcome was inactive. Consider `C1COC(NC(C2CC2)C2CC2)=N1`, for which the result was inactive. On to `O=C(O)COCCN1CCN(C(c2ccccc2)c2ccc(Cl)cc2)CC1` (stereo not given), for which the result was inactive.

`CN1CCN(CCCN2c3ccccc3Sc3ccc(C(F)(F)F)cc32)CC1`: the outcome was inactive. With `NC[C@H](O)c1ccc(O)c(O)c1`, the outcome was inactive. In the case of `Cc1cn[nH]c1`, the result was inactive. Consider `NCCCC(N)(C(=O)O)C(F)F` (stereo not given), for which the outcome was inactive. Under `O=C1CCC(N2C(=O)c3ccccc3C2=O)C(=O)N1` (stereo not given) stands “inactive”; under `OC(CCN1CCCCC1)(c1ccccc1)C1CC2C=CC1C2` (stereo not given), “inactive”; under `Clc1cccc(Cl)c1NC1=NCCN1`, “inactive”.

Turning to `CC(C)C[C@H](NC(=O)[C@@H](O)[C@H](N)Cc1ccccc1)C(=O)O`, the result was inactive. In the case of `CC(=O)Oc1ccccc1C(=O)O`, the outcome was inactive. Take `CC(C[N+](C)(C)C)OC(N)=O` (stereo not given): the result was inactive. As to `C[C@]12CCC(=O)C=C1CC[C@@H]1[C@@H]2[C@@H](O)C[C@@]2(C)[C@H]1CC[C@]2(O)C(=O)CO`, the outcome was inactive. Under `O=c1[nH]cnc2[nH]ncc12` stands “inactive”; under `O=C1CCc2cc(OCCCCc3nnnn3C3CCCCC3)ccc2N1`, “inactive”. Under `NS(=O)(=O)c1cc2c(cc1Cl)NC=NS2(=O)=O` stands “inactive”; under `Cc1oncc1C(=O)Nc1ccc(C(F)(F)F)cc1`, “inactive”; under `c1ccc([C@H]2CN3CCSC3=N2)cc1`, “inactive”. On to `Nc1nc2ccc(OC(F)(F)F)cc2s1`, for which the result was inactive.

In the case of `Oc1ccc(C2CNCCc3c2cc(O)c(O)c3Cl)cc1` (stereo not given), the result was inactive. Under `O=C(Nc1nc2ccccc2n1CCN1CCOCC1)c1cccc([N+](=O)[O-])c1` stands “inactive”; under `O=c1n(CCCN2CCN(c3cccc(Cl)c3)CC2)nc2ccccn12`, “inactive”. Regarding `Cc1cccc(-c2[nH]c(C(C)(C)C)nc2-c2ccc3nccnc3c2)n1`, the result was inactive. Regarding `CCC(C)N(C)C(=O)c1cc2ccccc2c(-c2ccccc2Cl)n1` (stereo not given), the outcome was inactive. The result for `CCOC(=O)N1CCC(=C2c3ccc(Cl)cc3CCc3cccnc32)CC1` reads “inactive”; that for `OC(CN1CCC(Cc2ccc(F)cc2)CC1)c1ccc(Cl)cc1` (stereo not given), “inactive”.

For the compound `CCn1cc(C(=O)O)c(=O)c2cc(F)c(N3CCNC(C)C3)c(F)c21` (stereo not given), the outcome was inactive.

Take `Cc1[nH]c(=O)c(C#N)cc1-c1ccc2nccn2c1`: the result was inactive. `NCCc1ccc(O)c(O)c1`: the outcome was inactive. The result for `Cc1ccc(N(CC2=NCCN2)c2cccc(O)c2)cc1` reads “inactive”; that for `CCOC(=O)C1=C[C@]2(CC)CCCN3CCc4c(n1c1ccccc41)[C@@H]32`, “inactive”.
